The values that follow come from PubChem BioAssay (Tox21).

Unmarked numbers belong to inactive results. Records with an inconclusive call do not appear. Activity calls are given as the source filed them. Unless noted, calls come from the whole dose curve; as a rule, active = well fitted curve in the direction sought with a large enough effect in the repeat runs; inconclusive = weak or mixed curves; inactive = no such curve, though single readings can be large; an effect the other way counts as inactive or inconclusive.

The nature of test [1]: qHTS RealTime-Glo MT Cell Viability Assay in HEK293 cells - 8 hour (AID 1224887). Note: top concentration of the series differs between compounds; nearly all actives have a fitted effect of over 50% in size. Summed up:
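Measured as luminescence from the same continuously cultured HEK293 wells at successive time points (0, 8, 16, 24, 32, 40 h) after compound addition. Reagent present from seeding; dosing at 5 h; incubation 37 C.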
For orientation: qHTS replaces the single test concentration by a dilution series.

The nature of test [2]: qHTS RealTime-Glo MT Cell Viability Assay in HepG2 cells - 0 hour (AID 1224889). Note: nearly all actives have a fitted effect of over 50% in size. Summed up: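 HepG2 cells (600/well) were dispensed with RealTime-Glo reagents, incubated 5 h at 37 °C, then treated with compounds in DMSO for up to 40 h. Nonlytic NanoLuc luminescence reflecting viable cells was read at each stated time point.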
Test [3] is described as follows: A CellTox Green Cytotoxicity Assay to monitor cytotoxicity in HepG2 cells - 8 hour (AID 1224890). Note: nearly all actives have a fitted effect of over 45% in size. Summed up: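 Fluorescent DNA-binding dye, 600 HepG2 cells/well, 5 h preincubation then compound in DMSO; same plates read at 0–40 h, 37 C.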
The nature of test [4]: qHTS assay to identify small molecule antagonists of the estrogen receptor alpha (ER-alpha) signaling pathway using the BG1 cell line in the presence of 0.1 nM 17-beta-estradiol - cell viability counter screen (AID 1259241). Note: nearly all actives have a fitted effect of over 40% in size. Summed up:
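In this screen, hormone-deprived VM7Luc4E2 cells were seeded at 4,000 per well, dosed with compound and 0.1 nM estradiol final, and incubated 22 hr at 37C and 5% CO2; fluorogenic live-cell protease signal reported viability.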

Test [5] can be described thus: qHTS assay to identify small molecule phospholipidosis (PLD) inducers (AID 1259344; active = well fitted curve in the direction sought with a large enough effect; an effect the other way counts as inactive or inconclusive). Summed up: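 After 4 h attachment on collagen I, HepG2 cells were dosed with compound alongside LipidTOX Red, kept 24 h at 37 C, fixed, and imaged for lamellar phospholipid pits.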
Test [6] is described as follows: qHTS assay to identify small molecule HDAC inhibitors - cell viability counter screen (AID 1259365). Note: series mostly up to about 92 µM; nearly all actives have a fitted effect of over 50% in size. The essentials: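 Measured quantity is CellTiter-Glo luminescence from wild-type HCT-116 cells after compound incubation of 2hr at 37C, 5% CO2; reagent developed 30min at room temperature.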
The nature of test [7]: qHTS assay to identify small molecule agonists of the sonic hedgehog signaling (Shh) pathway - cell viability counter screen (AID 1259366). Note: nearly all actives have a fitted effect of over 50% in size. Summed up:
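In quantitative high-throughput format, 3T3 Gli1-Luc cells were exposed to compounds for 24hr and multiplexed for viability using CellTiter-Fluor, incubated 1hr at 37C before the fluorescence read.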

Test [8] is described as follows: qHTS assay to identify small molecule antagonists of the sonic hedgehog signaling (Shh) pathway - cell viability counter screen (AID 1259367). Note: nearly all actives have a fitted effect of over 55% in size. Summed up:
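Conditioned medium drove Shh signaling in 3T3 Gli1-Luc cells exposed to compounds at 37C and 5% CO2. Viability was determined from CellTiter-Fluor fluorescence, with reagent incubated 1 hr after 23 hr of treatment.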

Test [9] can be described thus: qHTS assay to identify small molecule agonists of the sonic hedgehog signaling (Shh) pathway (AID 1259368; calls by dose curve;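 note: NIH/3T3-derived 3T3Gli1-Luc cells carrying a stable Gli1-driven firefly luciferase reporter; series mostly up to about 92 µM; nearly all actives have a fitted effect of over 15% in size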). The essentials: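 Stable NIH/3T3 Gli1-Luc reporter clone; 24 hr cpd exposure after a 4 hr settling period; luminescence endpoint.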
The nature of test [10]: qHTS assay to identify small molecule antagonists of the sonic hedgehog signaling (Shh) pathway (AID 1259369; calls by dose curve; note: nearly all actives have a fitted effect of over 45% in size). The essentials: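 Gli1 transcriptional reporter (firefly Luc) in NIH/3T3 background, conditioned-medium activated. 24hr exposure, luminescence endpoint.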
For test [11], the target named is Estrogen receptor beta (Homo sapiens) (UniProt Q92731). The test is described as follows: qHTS assay to identify small molecule agonists of the estrogen receptor beta (ER-beta) signaling pathway (AID 1259377; active = well fitted activation curve with a large enough effect in the signal ratio in the repeat runs, not every such curve was filed as active; the % refers to the signal ratio). The essentials: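 Reporter cells (HEK293T, ER-beta-UAS-bla) receive compounds or DMSO after a 6 hr pre-incubation. They then incubate 16 hr at 37C/5% CO2, and fluorescence from LiveBLAzer B/G substrate is measured after 2 hours at room temperature.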

For test [12] the target is unchanged. In words: qHTS assay to identify small molecule antagonists of the estrogen receptor beta (ER-beta) signaling pathway (AID 1259378; active = well fitted inhibition curve with a large enough effect in the signal ratio in the repeat runs, not every such curve was filed as active; the % refers to the signal ratio). The essentials: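 ER-beta-UAS-bla HEK293T (GripTite) cells in 2% charcoal-stripped FBS medium were preincubated 6 hr at 37C, dosed with compound, then stimulated with 1 nM E2 (final) for 16 hr; beta-lactamase reporter read by B/G FRET fluorescence after 2 hr substrate loading.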

A short description of test [13]: qHTS assay to identify small molecule agonists of the androgen receptor (AR) signaling pathway in the presence of an antagonist - cell viability counter screen (AID 1259379).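 Note: MDA-kb2 human breast cancer cells carrying an MMTV luciferase reporter; series mostly up to about 92 µM; nearly all actives have a fitted effect of over 25% in size.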 The essentials: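 Counter screen for cell viability run in parallel with the AR agonist-mode luciferase assay. MDA-kb2 cells were co-treated with nilutamide (3.0uM final) and compounds, then incubated 16 hr at 37C, and CellTiter-Fluor fluorescence was measured.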

The nature of test [14]: qHTS assay to identify small molecule agonists of the estrogen receptor beta (ER-beta) signaling pathway - cell viability counter screen (AID 1259380). Note: nearly all actives have a fitted effect of over 30% in size. The essentials:
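In this qHTS counter screen, HEK293T cells carrying an ER-beta/UAS beta-lactamase reporter, grown in 2% charcoal-stripped FBS, received compound for 16 hr; ATP-based CellTiter-Glo luminescence was then read after 30 min at room temperature.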

Test [15] is described as follows: qHTS assay to identify small molecule antagonists of the androgen receptor (AR) signaling pathway using the MDA cell line in the presence of 0.5 nM R1881 - cell viability counter screen (AID 1259242). Note: nearly all actives have a fitted effect of over 45% in size. Summed up: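 Human breast carcinoma MDA-kb2 cells, cultured without CO2, receive compounds alongside 0.5 nM (final) R1881 agonist. After 16 hr at 37C, viability is taken as live-cell protease signal.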

Test [16] concerns the target Estrogen receptor (Homo sapiens) (UniProt P03372). In words: qHTS assay to identify small molecule antagonists of the estrogen receptor alpha (ER-alpha) signaling pathway using the BG1 cell line in the presence of 0.1 nM 17-beta-estradiol (AID 1259244). Note: nearly all actives have a fitted effect of over 50% in size. The essentials:
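Seeding of stripped-serum-adapted VM7Luc4E2 cells, 24 h attachment, compound transfer, then 0.1 nM final 17beta-estradiol; after 22 h incubation, ONE-Glo reagent and luminescence reading.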

Test [17] can be described thus: qHTS assay to identify small molecule HDAC inhibitors (AID 1259364). For activity change, negative = inhibition: top concentration of the series differs between compounds. Note: potency is the fitted concentration of half-maximal effect.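 Note: wild-type HCT-116 cells with endogenous class I/II HDAC activity; nearly all actives have a fitted effect of over 45% in size.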 Summed up:
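After a 2 hr compound incubation (37C, 5% CO2), HCT-116 cells seeded at 1,500/well the day before received HDAC-Glo reagent; signal read as luminescence after 30 min at room temperature.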

Test [18] can be described thus: A CellTox Green Cytotoxicity Assay to monitor cytotoxicity in HEK293 cells - 16 hour (AID 1224888). Note: nearly all actives have a fitted effect of over 35% in size. Summed up:
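Homogeneous no-lysis format: HEK293 cell suspension mixed with CellTox Green reagent, seeded, incubated 5 h at 37 C/5% CO2, then dosed by pintool with compound in DMSO.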
% is set by controls: 0 for no effect and ±100 for the full control effect.

Sequence of Estrogen receptor (Homo sapiens) (P03372 whole entry, looked up): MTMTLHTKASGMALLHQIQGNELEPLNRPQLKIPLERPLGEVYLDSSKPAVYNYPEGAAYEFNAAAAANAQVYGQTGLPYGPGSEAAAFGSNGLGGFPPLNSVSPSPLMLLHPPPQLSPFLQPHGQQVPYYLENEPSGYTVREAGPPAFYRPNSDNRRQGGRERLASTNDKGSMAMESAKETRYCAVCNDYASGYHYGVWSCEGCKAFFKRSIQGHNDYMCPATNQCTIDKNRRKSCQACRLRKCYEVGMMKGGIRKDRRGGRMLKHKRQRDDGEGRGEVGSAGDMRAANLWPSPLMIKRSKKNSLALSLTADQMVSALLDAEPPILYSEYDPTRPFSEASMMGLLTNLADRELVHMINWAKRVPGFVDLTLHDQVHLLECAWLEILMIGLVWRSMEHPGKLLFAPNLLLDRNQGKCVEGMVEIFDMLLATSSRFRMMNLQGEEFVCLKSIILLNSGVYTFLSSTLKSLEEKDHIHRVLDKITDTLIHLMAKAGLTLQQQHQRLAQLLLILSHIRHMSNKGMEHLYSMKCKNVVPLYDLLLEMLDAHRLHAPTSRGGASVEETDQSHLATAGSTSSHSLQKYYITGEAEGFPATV
Sequence of Estrogen receptor beta (Homo sapiens) (Q92731 whole entry, looked up): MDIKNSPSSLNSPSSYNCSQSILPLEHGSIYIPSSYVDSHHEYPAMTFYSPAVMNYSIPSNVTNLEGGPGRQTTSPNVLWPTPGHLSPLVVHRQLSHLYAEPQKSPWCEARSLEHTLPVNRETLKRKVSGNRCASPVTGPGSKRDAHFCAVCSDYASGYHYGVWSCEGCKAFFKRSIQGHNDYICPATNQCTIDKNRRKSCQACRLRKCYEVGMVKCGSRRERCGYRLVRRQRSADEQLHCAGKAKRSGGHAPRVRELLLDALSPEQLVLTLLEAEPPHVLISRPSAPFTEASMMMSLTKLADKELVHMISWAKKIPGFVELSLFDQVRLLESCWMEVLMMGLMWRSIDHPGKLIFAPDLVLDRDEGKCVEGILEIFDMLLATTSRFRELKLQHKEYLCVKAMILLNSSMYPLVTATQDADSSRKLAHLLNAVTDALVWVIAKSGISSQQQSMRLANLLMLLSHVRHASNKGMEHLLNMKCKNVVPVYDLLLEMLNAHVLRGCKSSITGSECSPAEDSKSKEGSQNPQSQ

`O=NN(CCCl)C(=O)NC1CCCCC1`: the Potency result in test [1], in test [2], in test [3], in test [10], in test [11] and in test [12] was “inactive” throughout. The outcome in [4], in [5], in [6], in test [7], in [8] and in test [9] was inactive. For the same compound, the result in test [13] and in test [14] was inactive.

`CCCCCCCCCCCCCCCCCCOCCO`: the activity change, negative = cytotoxicity was 2.77% [at 15.8 µM] in test [2]; 4.04% [at 19 µM] in test [4]; 0.0538% [at 19 µM] in test [6]; -11.2% [at 19 µM] in [13]; -1.63% [at 19 µM] in test [14]. The cytotoxicity increase in test [3] is -4.91% [at 15.8 µM]. Moreover, the viability change, negative = cytotoxic was -0.694% [at 19 µM] in [15], 1.32% [at 19 µM] in [7] and -0.0007% [at 19 µM] in test [8]. Besides, the activity change, negative = inhibition in test [16] is -1.58% [at 19 µM]; in test [17] it was -2.36% [at 19 µM]. Besides, in test [9], the activity change was -0.0679% [at 18.9 µM]. In addition, the activation in [11] was -0.0155% [at 19 µM]. The activity, negative = inhibition in test [12] is 4.09% [at 19 µM].

On to `C[Si]1(C)O[Si](C)(C)O[Si](C)(C)O[Si](C)(C)O[Si](C)(C)O1`, for which the Potency entry in test [2], in [3], in test [17] and in [10] was “inactive” each time. The outcome in test [4], in test [15], in test [16], in [6], in test [7] and in [8] was inactive. Moreover, the compound was called inactive in test [9], in test [13] and in test [14].

With `ONc1ccccc1`, the Potency entry in test [18], in test [3] and in test [10] was “inactive” in each case. Also, the outcome in test [4], in test [15], in [16], in [6], in test [7] and in [8] was inactive. The compound was called inactive in test [9] and in [13]. The Potency in test [17] was 27 µM (active).

In the case of `CC1c2ccccc2CN1NC(=O)c1ccc(Cl)c(S(N)(=O)=O)c1` (stereo not given), the Potency entry in test [18], in test [2], in test [3], in test [17], in test [10] and in test [11] was “inactive” throughout. In test [12], the Potency result was “inactive”. In addition, the outcome in [4], in test [16], in [6], in test [7], in test [8] and in [9] was inactive. The outcome in [13] and in test [14] was inactive. The PLD induction in test [5] was -1.83% [at 1.53 µM].

Consider `CC(=O)C(C)O` (stereo not given), for which the Potency entry in test [18], in [2], in test [3], in [10], in test [11] and in test [12] was “inactive” throughout. For the same compound, the result in test [4], in [15], in test [6], in [7], in test [8] and in [9] was inactive. Also, the outcome in test [13] and in test [14] was inactive.

Consider `C/C(=C1\CCOC(=O)S1)N(C=O)Cc1cnc(C)nc1N`, for which the Potency result in [18], in [2], in test [3], in test [17], in test [10] and in test [11] was “inactive” in each case. The Potency entry in [12] was “inactive”. The outcome in test [4], in test [15], in [16], in [6], in test [7] and in test [8] was inactive. Further, the call in test [9], in test [13] and in test [14] was inactive.

Regarding `CCOc1cccc(N)c1`, the Potency entry in [3], in [17], in test [10], in test [11] and in [12] was “inactive” in each case. Besides, the result in test [4], in [15], in test [16], in test [6], in [7] and in test [8] was inactive. Moreover, the compound was called inactive in test [9], in [13] and in test [14].

`CCC(C)C(=O)OCCc1ccccc1` (stereo not given): the Potency result in [18], in test [2] and in test [3] was “inactive” in each case. In addition, the result in [4], in test [15], in test [16], in test [6], in test [7] and in test [8] was inactive. Further, the result in test [9], in test [13] and in test [14] was inactive.
